Screening results (PubChem)
DRD3 antagonist – qHTS of D3 Dopamine Receptor Antagonist: qHTS; D(3) dopamine receptor (Homo sapiens), P35462; D3R cells, DiscoveRx beta-arrestin luminescence, antagonist mode; stronger effect = lower value; max response, negative = inhibition, %; actives 2.5% (n = 360,000); in the data active = max response below about -50%; inconclusive = no clear call, values can overlap the other calls; also: % is scaled to controls: 0 for no effect and ±100 for the full control effect
Target sequence (P35462 whole entry, looked up): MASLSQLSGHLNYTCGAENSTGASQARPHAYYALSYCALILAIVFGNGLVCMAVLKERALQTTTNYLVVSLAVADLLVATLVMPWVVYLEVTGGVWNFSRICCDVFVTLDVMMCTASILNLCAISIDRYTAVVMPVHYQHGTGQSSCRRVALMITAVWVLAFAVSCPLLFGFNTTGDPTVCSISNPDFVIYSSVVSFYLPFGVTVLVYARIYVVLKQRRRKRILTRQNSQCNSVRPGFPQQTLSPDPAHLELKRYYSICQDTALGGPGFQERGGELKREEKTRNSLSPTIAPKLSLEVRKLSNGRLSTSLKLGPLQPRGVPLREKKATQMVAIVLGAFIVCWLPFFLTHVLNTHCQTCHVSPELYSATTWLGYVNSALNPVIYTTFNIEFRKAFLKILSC
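Cells expressing the human receptor were seeded at 1500 cells/well, incubated overnight at 37 degrees C in 5% CO2, then exposed to library compounds with dopamine controls for 90 minutes at 37 degrees C before luminescent detection.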
DT40 TDP1 CPT – qHTS for Inhibitors of human tyrosyl-DNA phosphodiesterase 1 (TDP1): qHTS in cells in presence of CPT; chicken DT40 Tdp1-/-;hTDP1 cells + 20 nM CPT, ATP luminescence, 48 h; Potency, µM (series often up to 46.2 µM), for the others: top-dose activity change, negative = growth inhibition, hits mostly inhibitors; actives 12% (n = 420,000); also: potency is read from the fitted curve at half-maximal effect; % is scaled to controls: 0 for no effect and ±100 for the full control effect; nearly all actives have a fitted effect of over 55% in size
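Chicken DT40 Tdp1-/- cells stably complemented with human TDP1 were seeded at 400 cells/well in medium containing 20 nM camptothecin, exposed to pin-transferred compounds, and grown at 37 °C for at least 48 hr. Viability was read as ATP luminescence.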
DRD3 agonist – qHTS of D3 Dopamine Receptor Agonist: qHTS | D(3) dopamine receptor (Homo sapiens), P35462 | D3R DiscoveRx beta-arrestin cells, luminescence, 90 min | max activation, % | actives 0.58% (n = 410,000) | AID 652048, 2013; in the data active = max activation above about 30%; also: 0% is about no effect
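Agonist mode: compounds and dopamine controls were applied to plated cells for 90 min at 37 degrees C after an overnight attachment at 1500 cells/well. Luminescent read-out followed 30 - 60 minutes at room temperature with DiscoveRx detection reagent.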
TDP1 cell noCPT – qHTS for Inhibitors of human tyrosyl-DNA phosphodiesterase 1 (TDP1): qHTS in cells in absence of CPT; DT40 Tdp1-/- hTDP1 cells, no CPT, ATP luminescence, 48 h; Potency, µM (titrated, usually from 46.2 µM), inactives show at the highest dose activity change, negative = growth inhibition, usual class: inhibitors; actives 15% (n = 420,000); AID 686978, 2013; also: potency is read from the fitted curve at half-maximal effect; % is scaled to controls: 0 for no effect and ±100 for the full control effect; nearly all actives have a fitted effect of over 55% in size
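Chicken DT40 Tdp1-/- cells stably complemented with human TDP1 were seeded at 400 cells/well with DMSO in place of 20 nM camptothecin. After compound pinning, cells grew at least 48 hr at 37 °C; viability read by CellTiter-Glo luminescence.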
IL1B secr inh – qHTS for Inhibitors of Inflammasome Signaling: IL-1-beta AlphaLISA Primary Screen; actives 4.7% (n = 360,000); THP-1 LPS/ATP IL-1B secretion, AlphaLISA, 16 h; stronger effect = lower value; AID 743279, 2014; activity change, % at 57.5 µM; in the data active = activity change below about -50%; inconclusive = mostly about -30% to -49%; also: % is scaled to controls: 0 for no effect and ±100 for the full control effect
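THP-1 cells pretreated 1 hr with compounds (up to 57.5 uM final), then stimulated with LPS (250 ng/mL final) plus ATP (1.25 mM final); secreted IL-1B measured by AlphaLISA after 16 hr, decreased signal indicating inhibition.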
ClpP mod – qHTS Assay for Activators of ClpP. ATP-dependent Clp protease proteolytic subunit (Bacillus subtilis (strain 168)), P80244. purified B. subtilis ClpP, FRET peptide cleavage, 20 min. Potency, µM (highest dose often 57.5 µM), for the others: at the top dose activity change, negative = active. actives 1.9% (n = 340,000); active = well fitted falling curve with a large enough effect; inconclusive = small, poorly fitted or top-dose-only effect; inactive = no such curve, though single readings can be large or run the other way; also: potency is read from the fitted curve at half-maximal effect; the source files actives as falling curves though it sought activators and does not explain the sign; nearly all actives have a fitted effect of over 65% in size
Target sequence (P80244 whole entry, looked up): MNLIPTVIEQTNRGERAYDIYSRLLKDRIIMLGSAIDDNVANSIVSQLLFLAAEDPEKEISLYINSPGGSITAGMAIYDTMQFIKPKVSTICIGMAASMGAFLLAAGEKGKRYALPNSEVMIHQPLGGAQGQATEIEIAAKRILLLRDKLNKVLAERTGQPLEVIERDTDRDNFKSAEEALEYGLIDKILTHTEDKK
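ClpP 10 microg/mL final, pH 8 Tris/KCl buffer with BSA, glycerol, Tween-20; compound pinned in; FRET-FV substrate; RT 20 min; Ex320/Em430; ΔFRET vs ADEP 5.8 microM, DMSO, no enzyme.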
* marks the source's active call; other numbers are inactive results; ? = inconclusive; nt = no result given. An excerpt weighted towards active compounds, which were near 21% of everything screened. Unless noted, calls follow the shape of the dose curve; as a rule, active = well fitted inhibition curve with a large enough effect; inconclusive = small, poorly fitted or top-dose-only effect; inactive = flat fitted curve, though single readings scatter.

SMILES	DRD3 antagonist	DT40 TDP1 CPT	DRD3 agonist	TDP1 cell noCPT	IL1B secr inh	ClpP mod
CCOc1ccc(NC(=O)c2ccc3c(c2)nnn3C2CCCC2)cc1	nt	-26.2%	-16.9	?	nt	2.3%
COc1cccc(-c2cnc(C(O)c3ccc(C(C)(C)C)cc3)[nH]2)c1 (centres undefined)	-21.6	?	-3.0	18.4µM*	-26.5	1.3%
O=S(=O)(c1ccccc1)N1CCC2(CC1)CN(c1ccncc1)C2	nt	?	nt	9.2µM*	nt	nt
CC1(C)CC(=O)C=C(Nc2cccc(Cl)c2Cl)C1	-19.1	-13.0%	2.6	?	0.0	-1.3%
CC1=NN(C(N)=S)C(=O)C1N=Nc1ccccc1O (centres undefined)	2.5	17.0%	0.4	-2.2%	25.2	0.1%
Cc1ccc(Nc2c(-c3ccc(C)cc3)nc3c(C)cccn23)cc1	nt	14.6µM*	3.4	?	nt	4.3%
C=CCNc1ncnc2c1[nH]c1ccc(Cl)cc12	1.1	?	2.7	23.1µM*	-121.6*	28.2µM*
COc1cc(/C=N/Nc2nc3ccccc3o2)cc(OC)c1O	?	?	-1.7	-23.0%	-25.1	?
CCC(=O)Nc1ccccc1-c1nc2ccccc2n(C(CC)C(=O)Nc2cccc(C(C)=O)c2)c1=O (centres undefined)	nt	?	-14.4	?	nt	-2.1%
CNC[C@@H]1CC[C@@H](N)[C@@H](O[C@H]2[C@H](O)[C@@H](O[C@H]3OC[C@](C)(O)[C@H](NC)[C@H]3O)[C@H](N)C[C@@H]2N)O1	nt	4.1%	2.5	7.9%	nt	nt
O=C(c1cccc(S(=O)(=O)N2CCCC2)c1)N1CCOCC1	2.6	-7.1%	-1.1	15.8%	-5.2	-0.5%
CCOC(=O)C1CCN(C(=O)C2CCN(c3nn4c(=O)cc(C)nc4s3)CC2)CC1	-12.8	-15.1%	0.9	12.0%	5.3	-5.1%
CCCCCCCCNCCS(=O)(=O)NCc1ccccc1	-81.0*	?	-40.8	16.4µM*	-52.5*	1.3%
Cc1ccc(-c2ccc(CN3C(CC(C)C)C(=O)N(Cc4cn(CCC5OCCO5)nn4)CCS3(=O)=O)cc2)cc1 (centres undefined)	-22.0	14.6µM*	1.5	13µM*	-21.2	-2.0%
COc1ccc(NC(=O)Nc2cccc3c2O[C@H](CN(C)S(=O)(=O)c2ccccc2)[C@@H](C)CN([C@H](C)CO)C3=O)cc1	-24.8	18.4µM*	-17.4	?	-17.3	1.4%
O=C(NCCc1ccccc1)C(=O)NCC1CCCN1S(=O)(=O)c1cccs1 (centres undefined)	1.3	23.1µM*	-0.9	?	5.2	-7.5%
CCCCN1CC[C@H]2C=CC[C@@H](C(=O)Nc3ccc(Cl)cc3Cl)[C@H]2C1=O	?	16.4µM*	-15.7	?	-19.4	1.6%
COCC(=O)N1CCC2(CCCN(c3ncccn3)C2)CC1	nt	7.9%	nt	0.1%	nt	nt
CC(C)C(=O)NC(NC(=S)Nc1cccc2cccnc12)C(Cl)(Cl)Cl (centres undefined)	-14.4	8.2µM*	-2.6	16.4µM*	14.8	14.5%
CC(=O)N(C)Cc1ccc(C(=O)CCl)cc1	-2.4	1.03µM*	-1.5	0.92µM*	-105.8*	nt
O=c1cc(-c2ccc(O)c(O)c2)oc2ccc3ccccc3c12	17.3	?	3.2	14.6µM*	6.6	-1.7%
Cc1cccc(NS(=O)(=O)c2ccc(C)c(C(=O)NC3CCN(Cc4ccccc4)CC3)c2)c1	?	?	-7.8	?	-21.4	0.5%
CCOC(=O)N1CCC(N(CCCOC)C(=O)Nc2ccc(CC)cc2)CC1	-20.3	18.4µM*	6.7	13µM*	7.1	-0.1%
CCCCNS(=O)(=O)CCNCc1ccc(OC)cc1	-3.1	-22.3%	-49.9	?	3.9	1.0%
COc1ccc(NC(=O)CN(C)C(=O)Cc2c[nH]c3ccccc23)cc1	-14.2	-5.3%	3.0	-22.1%	-3.6	-2.8%
SMILES	DRD3 antagonist	DT40 TDP1 CPT	DRD3 agonist	TDP1 cell noCPT	IL1B secr inh	ClpP mod
CCOC(=O)c1cnc2c(ccc3ccccc32)c1Nc1ccccc1O	nt	20.6µM*	-7.4	?	nt	-1.0%
O=C(Cn1nnc(-c2ccccc2)c1COc1ccc2ccccc2c1)NCC1CC1	?	18.4µM*	-9.8	?	-8.6	-6.2%
O=C(CNC(c1ccccc1)c1ccccc1)NCc1ccccc1Cl	2.9	?	1.8	-18.6%	-9.5	1.6%
CCCCN(C)CCNC(=O)c1c(C)oc2ncnc(N3CCOCC3)c12	nt	17.3%	7.1	6.5%	nt	-0.7%
CCCC(=O)NC(c1ccc(OC)cc1)c1c(O)ccc2ccccc12 (centres undefined)	?	?	-10.6	23.1µM*	-58.2*	nt
O=C(COc1ccc(Cl)cc1)Nc1nnc2n1CCS2	nt	-14.2%	-13.9	-8.9%	nt	3.0%
COc1ccccc1NS(=O)(=O)c1ccc2oc(SCC(=O)N3CCNC3=O)nc2c1	6.4	3.66µM*	-4.8	?	-5.0	-0.5%
Cc1nccn1CC1CCc2c(c3ccccc3n2C)C1=O (centres undefined)	7.9	?	4.1	2.9%	4.9	-5.1%
COc1ccc(NC(=O)CCN2CCN(c3cccc(Cl)c3)CC2)cc1	nt	?	7.3	?	nt	-10.5%
COc1ccccc1OCCn1c(C(C)Oc2ccccc2)nc2ccccc21 (centres undefined)	nt	25.9µM*	-2.9	?	nt	-2.3%
Cc1nnc(N/N=C/C(C)c2ccccc2)[nH]c1=O (centres undefined)	8.6	2.4%	9.5	1.0%	-99.8*	nt
COc1ccccc1NS(=O)(=O)c1ccc(O)c(C(=O)OCC(=O)N2c3ccccc3CC2C)c1 (centres undefined)	-106.3*	-19.0%	-20.4	?	4.1	-24.8%
CCOCCCNC(=O)CN1C(=O)c2c(c3ccccc3n2C)C1c1ccc(OC)cc1 (centres undefined)	nt	?	0.4	?	nt	31.6µM*
CCN1C(=O)[C@H]2[C@H]3CN=C(SCC(=O)c4ccccc4)N3[C@@](CC)(C(=O)OC)[C@H]2C1=O	-13.9	?	-16.2	-10.5%	-19.2	-1.7%
CCOc1ccc(Oc2c(/C=N/NC(=O)C3CC3)c(C)nn2-c2ccccc2)cc1	-0.1	?	2.5	14.6µM*	6.2	4.2%
